Shown are actives, neighbours in structure and some others; about 3.4% of the full set was active somewhere.
PLC-gamma1 inh: blocks human PLC-gamma1 enzyme activity; purified PLC-gamma1, fluorogenic substrate, fluorescence; inhibition, % at 12.2 µM; 370,000 tested, 0.84% active; AID 720700; in the data active means inhibition above about 9.5%
Target sequence (P19174 whole entry, looked up): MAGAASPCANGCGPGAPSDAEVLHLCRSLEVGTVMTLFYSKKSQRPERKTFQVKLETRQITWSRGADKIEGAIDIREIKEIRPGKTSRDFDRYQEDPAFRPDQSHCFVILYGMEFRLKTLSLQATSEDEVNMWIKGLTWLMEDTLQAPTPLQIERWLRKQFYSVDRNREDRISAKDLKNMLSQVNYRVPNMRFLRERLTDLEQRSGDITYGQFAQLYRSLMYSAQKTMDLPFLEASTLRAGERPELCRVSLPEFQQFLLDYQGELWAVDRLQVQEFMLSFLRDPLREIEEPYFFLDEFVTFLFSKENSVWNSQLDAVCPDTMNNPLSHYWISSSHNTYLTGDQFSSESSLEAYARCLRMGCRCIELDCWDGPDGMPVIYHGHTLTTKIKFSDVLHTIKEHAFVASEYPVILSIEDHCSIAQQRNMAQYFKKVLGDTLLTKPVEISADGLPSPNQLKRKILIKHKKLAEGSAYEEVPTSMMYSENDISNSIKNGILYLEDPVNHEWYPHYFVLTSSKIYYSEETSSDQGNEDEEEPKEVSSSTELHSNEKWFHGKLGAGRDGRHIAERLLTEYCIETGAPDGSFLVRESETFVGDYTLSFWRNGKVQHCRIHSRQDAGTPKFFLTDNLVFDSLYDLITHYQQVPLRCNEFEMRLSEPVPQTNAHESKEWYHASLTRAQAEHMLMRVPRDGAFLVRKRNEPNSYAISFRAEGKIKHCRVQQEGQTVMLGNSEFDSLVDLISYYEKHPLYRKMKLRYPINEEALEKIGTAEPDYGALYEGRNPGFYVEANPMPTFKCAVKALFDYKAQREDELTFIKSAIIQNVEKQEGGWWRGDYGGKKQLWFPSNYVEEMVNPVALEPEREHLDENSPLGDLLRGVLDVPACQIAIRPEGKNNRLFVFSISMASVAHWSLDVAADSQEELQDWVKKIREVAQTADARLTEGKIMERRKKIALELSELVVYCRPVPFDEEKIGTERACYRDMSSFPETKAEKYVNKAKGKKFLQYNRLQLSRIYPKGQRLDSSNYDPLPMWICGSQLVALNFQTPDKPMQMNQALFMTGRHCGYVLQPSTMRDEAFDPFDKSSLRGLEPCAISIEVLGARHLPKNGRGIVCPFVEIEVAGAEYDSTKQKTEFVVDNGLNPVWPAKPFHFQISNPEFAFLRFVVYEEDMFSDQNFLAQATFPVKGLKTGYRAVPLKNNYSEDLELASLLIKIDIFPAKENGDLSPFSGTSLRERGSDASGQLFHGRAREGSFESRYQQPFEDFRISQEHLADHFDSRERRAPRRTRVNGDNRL
ADAM17 inh: ADAM17 inhibition, QFRET primary screen. P78536. recombinant ADAM17, EDANS/DABCYL FRET peptide cleavage. inhibition, % at 6.95 µM. 370,000 tested, 0.83% active. AID 720648;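 active means inhibition above the mean of compounds lying between control limits plus 3 SD, set per campaign, cut at about 8.5% in these data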
ADAM10 inh: inhibitors of human ADAM10; O14672; recombinant ADAM10, EDANS/DABCYL FRET peptide cleavage, 3 h; inhibition, % at 7 µM; 370,000 tested, 0.62% active;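 active means inhibition above a per-campaign cutoff equal to the mean of compounds falling between control-based bounds plus 3 SD, cut at about 20% in these data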
PLC-beta3 inh: blocks human PLC-beta3 enzyme activity | Q01970 | Purified PLC-beta3, fluorogenic substrate, fluorescence | inhibition, % at 12.2 µM | 370,000 tested, 0.18% active; in the data active means inhibition above about 11%
proKLK7 act: activates the human kallikrein-7 zymogen | P49862 | activation, % at 7 µM | purified proKLK7, EDANS-DABCYL substrate fluorescence; 100% is mature enzyme control, 0% vehicle | AID 652039 | 370,000 tested, 0.9% active;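 active means activation above the mean of all tested compounds plus 3 SD, computed per campaign excluding outliers beyond control limits, cut at about 13% in these data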
HGIII-sPLA2 inh: Inhibits HGIII-sPLA2 liposome hydrolysis, primary screen; Q9NZ20; QFRET BODIPY PC-A2 liposome hydrolysis, fluorescence; 370,000 tested, 0.56% active; inhibition, % at 12.2 µM; AID 743126;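 active means inhibition above mean plus 3 SD of compounds lying within the high and low control bounds, cut at about 19% in these data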
sPLA2 confirm: human GIII-sPLA2 inhibition, confirmation. 2,000 tested, 34% active. shares compounds with HGIII-sPLA2 inh. inhibition, % at 12.2 µM. AID 743280. recombinant hGIII-sPLA2, BODIPY PC-A2 QFRET fluorescence;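 active means mean inhibition across triplicates above the hit cutoff set in the earlier primary screen, cut at about 19% in these data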
BODIPY interf: 535nm fluorescence interference, HGIII-sPLA2 counter-screen; shares compounds with HGIII-sPLA2 inh; BODIPY FL product fluorescence interference, QFRET; inhibition, % at 12.2 µM; 2,000 tested, 8.5% active; AID 743282;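 active means average inhibition above the solvent-only control mean plus 3 SD, cut at about 6% in these data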
535nm interf DR: interferes with 535nm fluorescence in dose response counter-screen | 240 tested, under 10 active | shares compounds with HGIII-sPLA2 inh | IC50, µM | BODIPY FL product fluorescence interference, cell-free;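 active means IC50 at or below 10 µM; inactive means IC50 above 10 µM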
Hits are given with their value; n = inactive; x = not tested or not shown.

SMILES | PLC-gamma1 inh | ADAM17 inh | ADAM10 inh | PLC-beta3 inh | proKLK7 act | HGIII-sPLA2 inh | sPLA2 confirm | BODIPY interf | others
CCCC(=O)OC[C@H]1CN(C2CCCC2)S(=O)(=O)c2c(F)cccc2O1 | n | n | n | n | n | n | x | x
Cc1cccc(/C=N/NC(=O)c2ccc3c(c2)OCCO3)c1O | n | n | n | n | n | 30 | 19 | n
COCCNC(=S)N/N=C(\C)c1ccc(O)cc1 | n | n | n | n | n | n | x | x
Cc1ccc(-c2nnc(Nc3ccc(CC(N)=O)cc3)c3ccccc23)cc1 | n | n | n | n | n | 21 | n | n
C=CCN(CC(=O)Nc1cccnc1)S(=O)(=O)c1ccc(Cl)cc1 | n | n | n | n | n | n | x | x
COc1cc2c(-c3ccccc3)c(C)oc2cc1/C=N/NC(N)=S | n | n | n | n | n | n | x | x
C[C@H]1[C@@H](OC(=O)NCc2ccccc2)CC[C@@]23CCCN2C(=O)CCC[C@@H]13 | n | n | n | n | x | n | x | x
CCN(CC)c1ccc(C=Nc2ccccc2C)c(O)c1 | n | n | n | n | n | 20.2 | n | n
O=C(/C=C/c1cccs1)NC(=S)NNC(=O)Cc1cccs1 | n | n | n | n | n | 29 | 39 | n | 535nm interf DR=n
CCOC(=O)C(NC(=O)Nc1ccc(Cl)cn1)(Oc1ccc(F)cc1)C(F)(F)F (centres undefined) | n | n | n | n | n | 25 | n | n
CCOc1cccc(/C=N/NC(=S)Nc2cc(S(=O)(=O)N3CCOCC3)ccc2N2CCOCC2)c1O | n | n | n | n | n | 23.3 | 33.4 | n
O=[N+]([O-])c1ccccc1CNC(Cc1ccccc1)c1ccccc1 (centres undefined) | n | n | n | n | n | 24 | n | n
Fc1ccc2c(c1)c1n[nH]c(=S)nc1n2CCc1ccccc1 | n | n | n | n | n | n | x | x
CC1(C(=O)NS(=O)(=O)C2CC2)CCN(C(=O)c2c(F)cccc2F)C1 (centres undefined) | n | n | n | n | n | 19.6 | n | n
CC1(C)CC(=O)C(Sc2ccccc2C(=O)O)=C(O)C1 | n | n | n | n | n | 22.7 | n | n
COc1cc(CC(=O)Nc2cc(S(=O)(=O)N3CCOCC3)ccc2N2CCCC2)cc(OC)c1OC | n | n | n | n | n | n | x | x
O=C(CSCc1ccccc1Cl)NNC(=S)Nc1ccccc1 | n | n | n | n | n | 40.6 | 42.0 | n | 535nm interf DR=n
CCCNC(=S)N1CCC(C(=O)c2ccc(Cl)cc2)CC1 | n | n | n | n | n | n | x | x
CC(C)c1ccc(NS(=O)(=O)c2ccc(Cl)nc2)cc1 | n | n | n | n | n | n | x | x
O=C(OCC#CCSc1nnc(-c2cccc3ccccc23)o1)c1cccc(F)c1 | n | n | n | n | x | n | x | x
CCC1CCCCN1CCCNC(=O)Cn1c2ccccc2c2nc(=O)cc(C)n21 (centres undefined) | n | n | n | n | n | n | x | x
COc1ccc2oc(=Nc3cc(F)ccc3F)c(C(N)=O)cc2c1 | n | n | n | n | n | n | x | x
O=C(NNC(=S)Nc1ccccc1)c1ccc2ncccc2c1 | n | n | n | n | n | 24 | 30 | n | 535nm interf DR=n
Cc1cc(N2CCN(C(=O)OC(C)(C)C)C[C@H]2C)ccc1Br | n | n | n | n | n | n | x | x
COCC(=O)N1CCN(C(=O)C(=O)c2cccc(C(F)(F)F)c2)CC1 | n | n | n | n | n | 23 | n | n
SMILES | PLC-gamma1 inh | ADAM17 inh | ADAM10 inh | PLC-beta3 inh | proKLK7 act | HGIII-sPLA2 inh | sPLA2 confirm | BODIPY interf | others
CC1(C)Cc2ccccc2-c2nnnn21 | n | n | n | n | n | 23.0 | n | n
COc1ccc(C(CNC(=O)c2ccc(OCc3c(C)noc3C)cc2)N2CCCC2)cc1 (centres undefined) | n | n | n | n | n | n | x | x
CN1Cc2nnn(Cc3ccccc3)c2-c2cc(F)ccc2S1(=O)=O | n | n | n | n | n | n | x | x
O=C(O)C1(O)C[C@H](O)C(O)[C@@H](O)C1 (some centres undefined) | n | n | n | n | n | n | x | x
O=C(NN1C(=O)c2ccccc2NC1c1ccccn1)c1ccc([N+](=O)[O-])cc1 (centres undefined) | n | n | n | n | n | 25 | n | n
Cc1ccc(-c2nnc(Nc3ccc(CC(N)=O)cc3)c3ccccc23)cc1S(=O)(=O)NCC1CCCO1 (centres undefined) | n | n | n | n | n | 19 | n | n
NC(=O)C1(Nc2ccc(-c3ccc(Cl)cc3)cc2)CCCC1 | n | n | n | n | n | 22.4 | n | n
O=C(CCc1nnc(-c2ccccc2)o1)NC1CCCCC1 | n | n | n | n | n | 19.3 | n | n
CS(=O)(=O)N(CCc1ccccc1)CC(=O)N1CCCC1 | n | n | n | n | n | n | x | x
CC(=O)C1=C(C)NC(SCC(N)=O)=C(C#N)C1c1sccc1C (centres undefined) | n | n | n | n | n | 22.6 | n | n
Cc1cc(C)c(OCCN2CCCC2)c(Cl)c1 | n | n | n | n | n | n | x | x
Cc1ccc(Cl)c(OCC(=O)NCC(c2cccs2)N2CCOCC2)c1 (centres undefined) | n | n | n | n | n | n | x | x
O=C(CC1C(=O)NCCN1Cc1ccc(F)cc1)NCCCn1cccn1 (centres undefined) | n | n | n | n | n | n | x | x
COc1ccc(CC(NC(C)=O)C(=O)NC2CCN(C(=O)NCc3ccccc3)CC2)cc1OC (centres undefined) | n | n | n | n | n | n | x | x
COCCOC(=O)C1=C(C)NC(=S)NC1/C=C/c1ccccc1 (centres undefined) | n | n | n | n | n | 22.1 | n | n
Cc1cccc(/C=N/Nc2ccc3ccccc3n2)c1 | n | n | n | n | n | 22.6 | n | n
O=C1C(=Cc2cccc(Cl)c2)CCc2ccccc21 | n | n | n | n | n | 21 | n | n
COc1ccc(C2Nc3ccccc3C(=O)N2Cc2ccco2)cc1COc1ccccc1F (centres undefined) | n | n | n | n | n | n | x | x
CCCCn1c(-c2cccnc2)n[nH]c1=S | n | n | n | n | n | 22 | n | n
O=S(=O)(O)c1ccc(O)c2cc(Nc3ccccc3)ccc12 | n | n | n | n | n | 25 | n | n
c1cc2c3c(cccc3c1)NC1(CCCC1)N2 | n | n | n | n | n | 23.8 | 19.8 | n
COCO/C=C(\NC(C)=O)c1ccccc1 | n | n | n | n | n | n | x | x
C=CC[C@H](CC(=O)N[C@H](CO)Cc1ccccc1)C(=O)N[C@@H](COC(=O)[C@@H](CC=C)CC(=O)OC(C)(C)C)Cc1c[nH]c2ccccc12 | n | n | n | n | n | n | x | x

High-throughput results from PubChem.
